Data from PubChem BioAssay AID720597 (Broad Institute, 2013).
Entries with a potency or affinity are not part of this list. The source made the active and inactive calls.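 The calls were made as follows: active = fitted half-maximal dose no more than twice the top valid tested dose, for compounds that lower signal; inconclusive = fit invalid, or curve flat with activity between -70 and -30; inactive = potency past limit, curve flat within ±30, or signal increasing.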

molecular target: NAD-dependent protein deacylase sirtuin-5, mitochondrial (Homo sapiens) (UniProt Q9NXA8); experiment: SIRT5 deacylase inhibitors, dose response, biochemical, fluorescence imaging, cherry-pick, set 6 (AID 720597); details: Purified SirT5, succinyl-peptide-AMC/trypsin fluorescence; series mostly up to 15 µM;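 also: lower AMC signal can also come from blocking the trypsin step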
Sequence (Q9NXA8 whole entry, looked up): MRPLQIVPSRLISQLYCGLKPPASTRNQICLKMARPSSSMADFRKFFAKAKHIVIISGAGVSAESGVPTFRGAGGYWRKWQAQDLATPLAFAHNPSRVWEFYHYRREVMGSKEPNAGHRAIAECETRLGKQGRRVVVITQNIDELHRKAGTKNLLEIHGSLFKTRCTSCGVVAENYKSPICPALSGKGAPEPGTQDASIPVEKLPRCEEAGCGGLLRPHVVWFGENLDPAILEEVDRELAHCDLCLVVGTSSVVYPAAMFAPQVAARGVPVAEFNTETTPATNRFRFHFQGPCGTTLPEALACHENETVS

outcome, inactive:
C[C@@H]1CN([C@@H](C)CO)C(=O)c2cc(NC(=O)Cc3cn(C)c4ccccc34)ccc2O[C@H]1CN(C)Cc1ccc(Cl)c(Cl)c1
CC(C)CC#Cc1ccc2c(c1)O[C@@H](CN(C)C(=O)C1CCCCC1)[C@H](C)CN([C@H](C)CO)S2(=O)=O
C[C@@H]1CCCCO[C@H](CN(C)C(=O)Nc2ccc(C(F)(F)F)cc2)[C@H](C)CN([C@@H](C)CO)C(=O)c2cc(NS(=O)(=O)c3ccc(Cl)cc3)ccc2O1
C[C@H](CO)N1C[C@H](C)[C@H](CN(C)Cc2ccc(-c3ccccc3)cc2)Oc2cc(C#C[C@@H](C)O)ccc2S1(=O)=O
O=C(C[C@@H]1C[C@@H]2c3cc(NC(=O)NC4CCCCC4)ccc3O[C@@H]2[C@H](CO)O1)NCCc1ccccc1
C[C@@H]1CN([C@@H](C)CO)S(=O)(=O)c2ccc(C3=CCCCC3)cc2O[C@@H]1CN(C)C(=O)Cc1ccccc1
COc1ccc(S(=O)(=O)N(C)C[C@@H]2OCCCC[C@@H](C)Oc3ccc(NC(=O)Nc4ccc(C(F)(F)F)cc4)cc3C(=O)N([C@@H](C)CO)C[C@@H]2C)cc1
O=C(NCC1CCCCC1)[C@H]1[C@H](CO)[C@H]2Cn3c(cccc3=O)[C@@H]1N2CCc1ccccc1
CCCC(=O)Nc1ccc2c(c1)OC[C@@H](C)N(Cc1ccccc1OC)C[C@@H](C)[C@H](OC)CN(C)C2=O
C[C@@H]1CN([C@H](C)CO)S(=O)(=O)c2ccc(C3=CCCCC3)cc2O[C@H]1CN(C)S(=O)(=O)c1ccc(F)cc1
C[C@@H]1CN([C@H](C)CO)C(=O)c2c(c3ccccc3n2C)-c2ccccc2CO[C@H]1CN(C)S(=O)(=O)c1ccc(C(F)(F)F)cc1
